Test [1] can be described thus: reduced viability of SK-BR-3 breast cancer cells – cell-based, 24 h, human, pilot screen (AID 572;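 active means viability at or below 10% of carrier control in both of two separate runs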;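 further: compound exposure lasted between 18 and 24 h rather than exactly 24 h; 100% = carrier-treated control wells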). Particulars: SK-BR-3 viability, CellTiter-Glo luminescence, at 10 µM, stronger effect = lower value. In general terms: ATP-based viability assays read luminescence as a measure of living cells.
Test [2] in a line: HUVEC growth inhibition – cell-based, human, primary screen (AID 575;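 active means viability at or below 30% in both replicate assays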;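 further: 100% = median of untreated cell wells with 0.1% DMSO on each plate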). Particulars: HUVEC proliferation, CellTiter-Glo luminescence, 72 h; at 10 µM; stronger effect = lower value.
The nature of test [3]: H69AR cell proliferation blockers – human, duplicate replicates, primary screen (AID 580;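 active means viability at or under a set limit in both replicates, limit being median viability minus 3 SD, cut at about 48% in these data, passing the limit was not always enough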;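 further: 100% = mean luminescence of untreated wells and 0% = no signal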). Particulars: H69AR lung tumor cells viability, ATP luminescence, 72 h; at 10 µM; stronger effect = lower value.
Test [4] is described as follows: MRP1 drug-resistance reversers in H69AR cells – cell-based, doxorubicin co-treatment, pilot screen (AID 601). Particulars: CellTiter-Glo, 72 h, at 10 µM; for differential viability (reversal): stronger effect = higher value.
Test [5] can be described thus: yeast transport mutant growth inhibition pilot in 384-well plates, post-Golgi transport modulator project (AID 636; in the data active means inhibition above about 31%). Conditions: absorbance 615 nm, about 18 h, stronger effect = higher value.
Test [6] in a line: growth suppression of yeast trafficking mutant, preliminary HTS, modulators of trafficking downstream of Golgi apparatus project, 1536-format plate, OD 615 nm (AID 637; in the data active means inhibition above about 30%). Particulars: yeast transport mutant growth, absorbance 615 nm, 18 h; stronger effect = higher value.
The mark [7] stands for this setting: H69AR cells + 2 uM doxorubicin, measured here: viability with 2 uM doxorubicin, stronger effect = lower value.
Where [8] appears, read: H69AR cells, compound alone cytotoxicity.

For 17 compounds, viability, differential viability (reversal) and inhibition results are on record in PubChem BioAssay.

Calls of active or inactive are those of the source.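 How the source made its calls, unless noted: active means viability loss from added drug above about 55%, and viability with drug at most 40%, in both replicates (limit read from the data, passing the limit was not always enough); inconclusive means both conditions met in only one replicate; inactive means neither replicate meets both conditions.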

By viability is commonly meant a read-out of living cells in per cent, often relative to untreated cells. In general, inhibition refers to the relative decrease from the control value, in per cent. Regarding `COc1ccc(-c2nnnn2C)cc1S(=O)(=O)NCc1ccccc1`, the viability in test [1] was 93.5% (inactive); in test [2] it was 117% (inactive); in test [3], 95.7% (inactive); in test [4] (setting [7]) it was 91.1%; in test [4] (setting [8]) it was 95.7%. Further, the differential viability (reversal) in test [4] (H69AR cells + 2 uM doxorubicin) was 4.64% (inactive). Also, the inhibition in test [5] was -0.26% (inactive); in test [6], -2.17% (inactive).

`CCCCCCn1c(CN2CCCC(C)C2)nc2c1c(=O)n(C)c(=O)n2C` (stereo unspecified): the viability is 57% (inactive) in test [1]; 111% (inactive) in test [2]; 101% (inactive) in test [3]; 93.1% in test [4] (setting [7]); 101% in test [4] (setting [8]). For the same compound, the differential viability (reversal) in test [4] (H69AR cells + 2 uM doxorubicin) is 7.51% (inactive). In addition, the values for the inhibition in test [5] and in test [6] were -7.12% (inactive) and 2.36% (inactive), respectively.

For `COc1ccccc1-n1c(=O)c2c3c(sc2n2c(SC(C)C)nnc12)CCC3`, the viability in test [1] is 104% (inactive); in test [2], 113% (inactive); in test [3], 86.2% (inactive); in test [4] (setting [7]) it was 41.7%; in test [4] (setting [8]) it was 86.2%. Further, the differential viability (reversal) in test [4] (H69AR cells + 2 uM doxorubicin) is 44.6% (inactive). The inhibition in test [5] is -0.14% (inactive); in test [6] it was 1.77% (inactive).

On to `COC(=O)CS(=O)(=O)c1nnc([C@H](Cc2ccccc2)NC(=O)OC(C)(C)C)o1`, for which the viability is 77.5% (inactive) in test [1]; 3.82% (active) in test [2]; 1.21% (active) in test [3]; 0.69% in test [4] (setting [7]); 1.21% in test [4] (setting [8]). Besides, the differential viability (reversal) in test [4] (H69AR cells + 2 uM doxorubicin) was 0.515% (inactive). In addition, the inhibition in test [5] was -5.45% (inactive); in test [6], -12.3% (inactive).

Consider `NC(N)=Nc1nc(CSCC/C(N)=N/S(N)(=O)=O)cs1`, for which the viability was 89% (inactive) in test [1]; 98.5% (inactive) in test [2]; 95.8% (inactive) in test [3]; 104% in test [4] (setting [7]); 95.8% in test [4] (setting [8]). Further, in test [4] (H69AR cells + 2 uM doxorubicin), the differential viability (reversal) is -8.47% (inactive). The results for the inhibition in test [5] and in test [6] were 3.9% (inactive) and 5.33% (inactive), respectively.

On to `COc1ccccc1NC(=O)C(C)NS(=O)(=O)c1ccc(F)cc1` (stereo unspecified), for which the viability was 141% (inactive) in test [1]; 89.5% (inactive) in test [2]; 89.2% (inactive) in test [3]; 88.6% in test [4] (setting [7]); 89.2% in test [4] (setting [8]). Moreover, the differential viability (reversal) in test [4] (H69AR cells + 2 uM doxorubicin) is 0.595% (inactive). Also, the inhibition in test [5] is -5.58% (inactive); in test [6], 0% (inactive).

Regarding `CCOC(=O)c1cc2sc(C)cc2n1CC(=O)Nc1cccc(C)c1C`, the viability was 90% (inactive) in test [1]; 99.2% (inactive) in test [2]; 91.2% (inactive) in test [3]; 94.2% in test [4] (setting [7]); 91.2% in test [4] (setting [8]). Also, the differential viability (reversal) in test [4] (H69AR cells + 2 uM doxorubicin) is -3.05% (inactive). Moreover, the inhibition in test [5] is -5.81% (inactive); in test [6] it was -5.82% (inactive).

Regarding `O=C(NC(C(=O)c1ccccc1)N1CCOCC1)c1cccs1` (stereo unspecified), the viability is 87% (inactive) in test [1]; 100% (inactive) in test [2]; 96% (inactive) in test [3]; 81% in test [4] (setting [7]); 96% in test [4] (setting [8]). Further, in test [4] (H69AR cells + 2 uM doxorubicin), the differential viability (reversal) is 15% (inactive). Further, the figures for the inhibition in test [5] and in test [6] were -1.22% (inactive) and -4.36% (inactive), respectively.

Turning to `CCSc1nc(O)c(C2OC(=O)c3c2ccc(OC)c3OC)c(=O)n1-c1ccccc1` (stereo unspecified), the viability was 129% (inactive) in test [1]; 94.5% (inactive) in test [2]; 96.5% (inactive) in test [3]; 85.1% in test [4] (setting [7]); 96.5% in test [4] (setting [8]). For the same compound, the differential viability (reversal) in test [4] (H69AR cells + 2 uM doxorubicin) was 11.4% (inactive). Moreover, the inhibition was -9.45% (inactive) in test [5] and 4.35% (inactive) in test [6].

On to `COc1ccc(OCCOC(=O)c2cccc(-n3cnnn3)c2)cc1`, for which the viability in test [1] was 90% (inactive); in test [2] it was 107% (inactive); in test [3] it was 100% (inactive); in test [4] (setting [7]), 92.6%; in test [4] (setting [8]) it was 100%. Besides, in test [4] (H69AR cells + 2 uM doxorubicin), the differential viability (reversal) was 7.56% (inactive). The figures for the inhibition in test [5] and in test [6] were -8.36% (inactive) and 1.64% (inactive), respectively.

For `c1ccc2c(SCc3cn4cccnc4n3)ncnc2c1`, the viability in test [1] is 108% (inactive); in test [2], 99.9% (inactive); in test [3], 88.4% (inactive); in test [4] (setting [7]), 78%; in test [4] (setting [8]), 88.4%. Also, the differential viability (reversal) in test [4] (H69AR cells + 2 uM doxorubicin) is 10.4% (inactive). Also, the values for the inhibition in test [5] and in test [6] were -4.8% (inactive) and -3.82% (inactive), respectively.

In the case of `CS(=O)(=O)N(CC(=O)NCc1ccncc1)Cc1ccc(Cl)cc1`, the viability in test [1] was 104% (inactive); in test [2], 101% (inactive); in test [3] it was 98.3% (inactive); in test [4] (setting [7]), 97.8%; in test [4] (setting [8]), 98.3%. Besides, in test [4] (H69AR cells + 2 uM doxorubicin), the differential viability (reversal) was 0.52% (inactive). The inhibition in test [5] was -8.36% (inactive); in test [6], 0.81% (inactive).

Consider `Cc1cc(N2CCN(C3CCCC3)CC2)n2c(nc3ccccc32)c1C#N`, for which the viability in test [1] is 78% (inactive); in test [2], 96.8% (inactive); in test [3], 91.4% (inactive); in test [4] (setting [7]) it was 63.3%; in test [4] (setting [8]) it was 91.4%. Moreover, in test [4] (H69AR cells + 2 uM doxorubicin), the differential viability (reversal) was 28.1% (inactive). The inhibition in test [5] was -2.19% (inactive); in test [6] it was 2.42% (inactive).

For the compound `Cn1c(=O)[nH]c(=O)c2c1nc(Br)n2CCCSc1nc2ccccc2o1`, the viability in test [1] was 89% (inactive); in test [2] it was 36.2% (inactive); in test [3], 23.8% (active); in test [4] (setting [7]), 33.3%; in test [4] (setting [8]) it was 23.8%. The differential viability (reversal) in test [4] (H69AR cells + 2 uM doxorubicin) was -9.42% (inactive). In addition, the inhibition in test [5] is -4.13% (inactive); in test [6] it was -4.55% (inactive).

Consider `COc1ccccc1CNC(=O)C(C)NS(=O)(=O)c1ccccc1` (stereo unspecified), for which the viability in test [1] was 113% (inactive); in test [2] it was 106% (inactive); in test [3] it was 87.1% (inactive); in test [4] (setting [7]) it was 98.1%; in test [4] (setting [8]), 87.1%. In addition, the differential viability (reversal) in test [4] (H69AR cells + 2 uM doxorubicin) was -11% (inactive). Also, the figures for the inhibition in test [5] and in test [6] were -7.4% (inactive) and -0.73% (inactive), respectively.

Consider `O=S(=O)(NCC1CCCO1)c1ccc2c(c1)OCCO2` (stereo unspecified), for which the viability is 128% (inactive) in test [1]; 98% (inactive) in test [2]; 97.6% (inactive) in test [3]; 96.8% in test [4] (setting [7]); 97.6% in test [4] (setting [8]). Also, the differential viability (reversal) in test [4] (H69AR cells + 2 uM doxorubicin) was 0.805% (inactive). Moreover, the inhibition in test [5] is 0.41% (inactive); in test [6] it was -5.48% (inactive).

For `CC(=O)Nc1ccc(S(=O)(=O)CCC#N)cc1`, the viability was 109% (inactive) in test [1]; 89.4% (inactive) in test [2]; 91.7% (inactive) in test [3]; 98% in test [4] (setting [7]); 91.7% in test [4] (setting [8]). Also, the differential viability (reversal) in test [4] (H69AR cells + 2 uM doxorubicin) is -6.28% (inactive). Besides, the values for the inhibition in test [5] and in test [6] were -1.17% (inactive) and 5.41% (inactive), respectively.
